This is part of a sample that, as a whole, favours compounds with a hit. Of some 83,000 tested, about 20% had one in any assay.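 How to read the values: 0–100, growth inhibition (40 = 60% inhibited); 0, no net growth; -100 to 0, cell death (-40 = 40% of starting cells died; -100 = all dead).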 A number with no mark means an inactive call. Calls of active or inactive are those of the source. The calls were made as follows: active = growth percent below 10; inactive = the rest.
These molecules were tested on MDA-MB-468 breast (assay: NCI-60 one-dose screen, 48 h (100 = growth as untreated, 0 = no growth, -100 = all killed)). Settings: 10 µM unless noted.

SMILES | growth
CCN(CC)CCCOc1cccc2c1C(=O)c1cccc(OCCCN(CC)CC)c1C2=O | 35.5%
N#CC(=S)Nc1ccc(Cl)c(Cl)c1 | -5.08% (active)
COc1ccc(C2=Nn3c(NN)nnc3SC2)cc1 | 106%
CCOC(=O)C/C(=N\Nc1cc(=O)[nH]c2ccc(C)cc12)C(=O)OCC | 91.1%
Cn1cc(-c2nc(-c3c[nH]c4ncccc34)cs2)c2cc(F)ccc21 | -22.6% (active)
COC1OC(C(O)C(O)CO)C(O)C(O)C1O (stereo not given) | 101%
COc1ccc(/C=C/c2nc(Nc3ccc(Cl)cc3)c3ccccc3n2)cc1 | 28.1%
CC(C)c1ccccc1NC(=O)N1CCC(C(C)C)CC1 | 99.8%
O=C(O)c1ccnc(Br)c1 | 91.1%
Nn1c(N/N=C/c2nc3ccccc3s2)n[nH]c1=S | 109%
C=C(Cl)COC(=O)C(C)(C)O | 118%
CN1CCN(Cc2ccc(NC(=O)c3cncc(C#Cc4cnc(N)cc4C#N)c3)cc2C(F)(F)F)CC1 | -4.22% (active)
Cc1c(CN)cc(-c2ccc(Cl)cc2)n1-c1ccccc1 | 18.7%
Cc1ccc2c(n1)C(=O)C(Oc1ccc(Br)cc1)=CC2=O | 91.3%
CCOC(=O)c1[nH]c2c(c1C)-c1[nH]c(=O)c(S(=O)(=O)c3ccccc3)cc1SC2 | 23.9% [100 µM]
Cc1cc(C)c(NC(=O)c2sc3nc4c(cc3c2N)C(=O)CCC4)c(C)c1 | -27.2% (active)
CCCOC(=O)c1ccc([N+](=O)[O-])o1 | 113%
COc1cccc(C2(C)Nc3ccccc3-c3nc4ccccc4n32)c1 (stereo not given) | 109%
CCOC(=O)/C=C1\SC(=Nc2ccc(C#N)cc2)N(CCN2C(=O)/C(=C/C(=O)OCC)SC2=Nc2ccc(C#N)cc2)C1=O | 55.3%
COc1cc2ncnc(Nc3cccc(Cl)c3F)c2cc1OC(=O)N1CCN(C)C[C@H]1C | -10.7% (active)

SMILES | growth
CCN1CCN(C(=O)[C@@]2(C)CC[C@]3(C)CC[C@]4(C)C(=CC(=O)[C@@H]5[C@@]6(C)CC[C@H](OC7C[C@@H](O)[C@@H](O)C(C)O7)C(C)(C)[C@@H]6CC[C@]54C)[C@@H]3C2)CC1 (stereo not given in full) | 16.9%
COc1ncc2cc1NS(=O)(=O)c1cccc(c1)C(=O)NCC1=CC=C(S1)c1ncnc3c1SC2=C3C | -34.5% (active)
CCOc1ccc(NC(=O)Nc2cc(C(C)C)ccc2C)cc1 | 114%
O=[N+]([O-])c1ccc(NC(=S)NNC(=S)Nc2ccc(F)cc2)cc1 | 74.6%
O=c1[nH]c(=O)c2[nH]c(=O)[nH]c2[nH]1 | 85.6%
CCN(CC)CCOc1ccc(Nc2ncc3cc(-c4c(Cl)cccc4Cl)c(=O)n(CCOC)c3n2)cc1 | 3.97% (active)
C#C[C@]1(O)CC[C@H]2[C@@H]3CC=C4c5sc(-c6ccccn6)nc5CC[C@]4(C)[C@H]3CC[C@@]21C | 89.2%
CCOC(=O)C(C(=O)OCC)C1CCCCC1 | 105%
CO[C@H]1/C=C/O[C@@]2(C)Oc3c(C)c(O)c4c(O)c(c(/C=N/N5C(C)CN(Cc6ccccc6)CC5C)c(O)c4c3C2=O)NC(=O)/C(C)=C\C=C\[C@H](C)[C@H](O)[C@@H](C)[C@@H](O)[C@@H](C)[C@H](OC(C)=O)[C@@H]1C (stereo not given in full) | 65.1%
O=C1c2cccnc2C(=O)c2nc3cc(N4CCN(C5CC5)CC4)ccc3nc21 | -22% (active)
COc1ccc(CC(C#N)c2cc3ccccc3[nH]2)cc1 (stereo not given) | 89.6%
CCCCCCCCCCCCCC[n+]1ccc2c(C)c3c(c(C)c2c1)c1cc(O)ccc1n3CC | -63.6% (active)
CC1(C)CC[C@]2(CO)CC[C@]3(C)[C@H](CC[C@@H]4[C@@]5(C)CCCNC(C)(C)[C@@H]5CC[C@]43C)[C@H]2[C@H]1O | 71.3%
Cc1ccc(-c2nc([P+](c3ccccc3)(c3ccccc3)c3ccccc3)c(N3CCOCC3)o2)cc1 | -27.6% (active)
CCOC(=O)C(C)(C#N)C1C=CCCC1 (stereo not given) | 75.6%
C=CCn1c(SCC(=O)Nc2cccc(C(=O)/C=C/c3ccccc3Cl)c2)nc2ccccc2c1=O | 98.1%
COc1ccc2[nH]cc(-c3nn4cc(-c5ccncc5)nc4s3)c2c1 | 29.2%
O=C(CN1CCCCC1)Nc1ccc2oc(=O)ccc2c1 | 107%
N#CC1=C(N)n2nc(-c3ccncc3)nc2NC1c1cccc2ccccc12 (stereo not given) | 76.1%
Cc1ccc2c(c1)sc(-c1ccc(N(C)C)cc1)[n+]2C | -11.3% (active)
